SMILES strings stand for the structures. “And” between values parts separate entries of the source, which are not always exact repeats. Identical values can stand only once. Results filed as inconclusive are left out.

The first assay can be described thus: qHTS Assay for Lipid Storage Modulators (AID 1519). The conditions noted are these: Drosophila S3 cells, BODIPY lipid droplet/cell ratio, laser cytometry; measured here: cell count channel max response; cells loaded with oleic acid. Put shortly: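 Cells seeded at 5,000 per well were treated with compounds over a concentration series and loaded with oleic acid (400 uM, as added). Lipid droplet fluorescence (488 nm excitation, 500-530 nm channel) was read by laser-scanning cytometry and normalized to 20 uM Triacsin C.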
In the case of `CN(C(=O)CN(CCO)CC(=O)N(C)C(C)(C)Cc1ccccc1)C(C)(C)Cc1ccccc1`, the max response was -9.05% and 8.48%.
For `O=C1c2ccccc2C(=O)C1c1ccccc1`, the max response was -13.1% and 15.4%.
The same measure, in the same setting: for `CNCCC=C1c2ccccc2CCc2ccccc21` the value was -0.512% and 24.9%.
In the case of `CCN(CC)CCOC(=O)C(c1ccccc1)C1CCCCC1` (configuration not stated), the max response was determined as 11.2%.
`CC(Cc1cccc(C(F)(F)F)c1)NCCOC(=O)c1ccccc1` (configuration not stated): the max response was -3.51%.
As for `CCN(CCCc1ccccc1)CCCc1ccccc1`, the max response was 1.49% and 14.3%.
`Cc1cc(=O)n(-c2ccccc2)n1C`: the max response was -1.15% and 10.6%.
As for `CN1CCN(C(c2ccccc2)c2ccccc2)CC1`, the max response was -1.91% and 18%.
On to `CCOc1ccc(Cc2nccc3cc(OCC)c(OCC)cc23)cc1OCC`, for which the max response was -4.38%.
Consider `CN(C)CC/C=C1\c2ccccc2Sc2ccc(Cl)cc21`, for which the max response was -15.8% and 5.25%.
Take `CCCCOc1ccc(OCCCN2CCOCC2)cc1`: the max response is -13.4%.
With `CC(=O)N(O)CCCCCNC(=O)CCC(=O)N(O)CCCCCNC(=O)CCC(=O)N(O)CCCCCN`, the max response was -10.2% and 15.7%.
Still for that read-out and setting: then `C/C=C/c1ccc(OC)cc1`, with 9.56%; and `CN1CCN(CCCN2c3ccccc3Sc3ccc(S(=O)(=O)N(C)C)cc32)CC1`, with -3.59%.
As to `COc1cc(OC)cc(OC)c1`, the max response is -0.306%.
With `O=C(OCC(O)CO)c1ccccc1Nc1ccnc2cc(Cl)ccc12` (configuration not stated), the max response was 5.57%.
`CN1CCC(=C2c3ccccc3Sc3ccccc32)CC1`: the max response was 3.5% and 5.85%.
Consider `CCCCc1nc(Cl)c(CO)n1Cc1ccc(-c2ccccc2-c2nn[nH]n2)cc1`, for which the max response came to 13.8%.
With `CCN(CC)C(=O)N1CCN(C)CC1`, the max response was -1.64% and 22.2%.
For the molecule `OC(CCN1CCCCC1)(c1ccccc1)c1ccccc1`, the max response is 1.42% and 9.61%.
As to `OCc1ccccc1O`, the max response is -8.44%.
For `Oc1c(I)cc(I)c2cccnc12`, the max response came out at 9.29%.
Still for that read-out and setting: then `C[C@H](O)C(=O)Nc1c(I)c(C(=O)NC(CO)CO)c(I)c(C(=O)NC(CO)CO)c1I`, with -8.47%.
Still for that read-out and setting: then `CCOC(=O)n1ccn(C)c1=S`, with -4.79% and 2.58%; and `Cc1ccnc(NS(=O)(=O)c2ccc(N)cc2)n1`, with -11% and -0.764%; and `Cc1c(N(C)CS(=O)(=O)O)c(=O)n(-c2ccccc2)n1C`, with -6.35% and 7.26%.
On the same count and under the same terms, for `CCn1cc(C(=O)O)c(=O)c2cnc(N3CCCC3)nc21` the value was -11.9%; for `CCCC(=O)Nc1ccc(OCC(O)CNC(C)C)c(C(C)=O)c1` (configuration not stated), 16.7%.
With `Nc1nc2ncc(CNc3ccc(C(=O)N[C@@H](CCC(=O)O)C(=O)O)cc3)nc2c(=O)[nH]1`, the max response is -7.62% and 6.6%.
In the case of `CCCCOc1cc(C(=O)NCCN(CC)CC)c2ccccc2n1`, the max response was -8.72% and 19.1%.
Regarding `CO/N=C1\CN(c2nc3c(cc2F)c(=O)c(C(=O)O)cn3C2CC2)CC1CN` (configuration not stated), the max response was 11%.
Turning to `c1ccc(-c2ccc(C(c3ccccc3)n3ccnc3)cc2)cc1` (configuration not stated), the max response is 10.1%.
Still for that read-out and setting: for `CC[N+](CC)(CCNC(=O)C(=O)NCC[N+](CC)(CC)Cc1ccccc1Cl)Cc1ccccc1Cl` the value was -14%; for `CN(C)CCCOc1nn(Cc2ccccc2)c2ccccc12`, 1.49%; for `COc1ccc(CCN2CCC(Nc3nc4ccccc4n3Cc3ccc(F)cc3)CC2)cc1`, -13.7% and 8.29%.
`NCCc1ccn[nH]1`: the max response turned out to be 12.5%.

The same assay, now with this note: Drosophila S3 cells, BODIPY lipid droplet/cell ratio, laser cytometry; measured here: lipid channel max response; cells loaded with oleic acid.
In the case of `CN(C(=O)CN(CCO)CC(=O)N(C)C(C)(C)Cc1ccccc1)C(C)(C)Cc1ccccc1`, the max response is -21.3% and 13.9%.
On to `O=C1c2ccccc2C(=O)C1c1ccccc1`, for which the max response is -14% and 33.1%.
`CNCCC=C1c2ccccc2CCc2ccccc21`: the max response is -6.43% and 39.3%.
Regarding `CCN(CC)CCOC(=O)C(c1ccccc1)C1CCCCC1` (configuration not stated), the max response was determined as 13.6%.
With `CC(Cc1cccc(C(F)(F)F)c1)NCCOC(=O)c1ccccc1` (configuration not stated), the max response is -2.7%.
Consider `CCN(CCCc1ccccc1)CCCc1ccccc1`, for which the max response is -0.884% and 21.1%.
Still for that read-out and setting: for `Cc1cc(=O)n(-c2ccccc2)n1C` the value was 1.09% and 14.3%.
Regarding `CN1CCN(C(c2ccccc2)c2ccccc2)CC1`, the max response is -3.01% and 29.7%.
As to `CCOc1ccc(Cc2nccc3cc(OCC)c(OCC)cc23)cc1OCC`, the max response is -26.4%.
Same read-out and setting: then `CN(C)CC/C=C1\c2ccccc2Sc2ccc(Cl)cc21`, with -14.2% and 16.4%; and `CCCCOc1ccc(OCCCN2CCOCC2)cc1`, with -13.4%.
As for `CC(=O)N(O)CCCCCNC(=O)CCC(=O)N(O)CCCCCNC(=O)CCC(=O)N(O)CCCCCN`, the max response is -12.1% and 27.1%.
For `C/C=C/c1ccc(OC)cc1`, the max response worked out at 22.7%.
Turning to `CN1CCN(CCCN2c3ccccc3Sc3ccc(S(=O)(=O)N(C)C)cc32)CC1`, the max response is -5.35%.
Regarding `COc1cc(OC)cc(OC)c1`, the max response stood at 3%.
As for `O=C(OCC(O)CO)c1ccccc1Nc1ccnc2cc(Cl)ccc12` (configuration not stated), the max response was determined as 7.83%.
Same read-out and setting: for `CN1CCC(=C2c3ccccc3Sc3ccccc32)CC1` the value was -0.527% and 23.3%; for `CCCCc1nc(Cl)c(CO)n1Cc1ccc(-c2ccccc2-c2nn[nH]n2)cc1`, 25.7%.
On the same count and under the same terms, for `CCN(CC)C(=O)N1CCN(C)CC1` the value was 2.25% and 24.5%; for `OC(CCN1CCCCC1)(c1ccccc1)c1ccccc1`, -4.61% and 14.1%; for `OCc1ccccc1O`, 0.187%.
The same measure, in the same setting: for `Oc1c(I)cc(I)c2cccnc12` the value was 10.6%.
Consider `C[C@H](O)C(=O)Nc1c(I)c(C(=O)NC(CO)CO)c(I)c(C(=O)NC(CO)CO)c1I`, for which the max response is -9.62%.
Regarding `CCOC(=O)n1ccn(C)c1=S`, the max response is -8.09% and 22%.
With `Cc1ccnc(NS(=O)(=O)c2ccc(N)cc2)n1`, the max response was -8.59% and 9.99%.
As to `Cc1c(N(C)CS(=O)(=O)O)c(=O)n(-c2ccccc2)n1C`, the max response is -5.13% and 21%.
Take `CCn1cc(C(=O)O)c(=O)c2cnc(N3CCCC3)nc21`: the max response was -16.2%.
`CCCC(=O)Nc1ccc(OCC(O)CNC(C)C)c(C(C)=O)c1` (configuration not stated): the max response worked out at 24.3%.
In the case of `Nc1nc2ncc(CNc3ccc(C(=O)N[C@@H](CCC(=O)O)C(=O)O)cc3)nc2c(=O)[nH]1`, the max response is -8.4% and 15.7%.
With `CCCCOc1cc(C(=O)NCCN(CC)CC)c2ccccc2n1`, the max response is -8.39% and 23.8%.
`CO/N=C1\CN(c2nc3c(cc2F)c(=O)c(C(=O)O)cn3C2CC2)CC1CN` (configuration not stated): the max response was found to be 24%.
Take `c1ccc(-c2ccc(C(c3ccccc3)n3ccnc3)cc2)cc1` (configuration not stated): the max response came to 27.7%.
On the same count and under the same terms, then `CC[N+](CC)(CCNC(=O)C(=O)NCC[N+](CC)(CC)Cc1ccccc1Cl)Cc1ccccc1Cl`, with -12.6%.
With `CN(C)CCCOc1nn(Cc2ccccc2)c2ccccc12`, the max response is -2.83%.
Consider `COc1ccc(CCN2CCC(Nc3nc4ccccc4n3Cc3ccc(F)cc3)CC2)cc1`, for which the max response was -24.1% and 21%.
Turning to `NCCc1ccn[nH]1`, the max response is 11.2%.

The values are drawn from PubChem BioAssay (NCATS).
